# Laboratory results as given in PubChem BioAssay.
# The source made the active and inactive calls.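 How the source made its calls, unless noted: active means a full or partial loss of lipid-probe fluorescence in the fish gall bladder, intestine or both, judged by eye; inactive means no fluorescence loss, or compound toxic to the fish.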
# Key:
# [1] = inhibitors of TNFa-induced NFkB p65 translocation, primary screen, imaging, HUVEC, MLSMR starter and 10KST1 sets (AID 438;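 active means inhibition above 20% together with a positive visual image hit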;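 further: compound added about 3h40 before a 20 min TNFalpha stimulation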;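 on inhibition: signal is the nuclear over cytoplasmic p65 intensity ratio per well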); settings: HUVEC TNFa-induced p65 nuclear translocation; cell count: measured here: nuclei count (cytotoxicity indicator), at 2.08 µM; inhibition: at 2 µM, stronger effect = higher value, 0% TNFa-plus-vehicle, 100% no-TNFa wells
# [2] = endothelial E-selectin expression blockers – imaging, HUVEC, immunofluorescence, MLSMR starter and 10KST1 sets, primary screen (AID 487;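 active means visually confirmed hit in the image check and inhibition above 20%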;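 on inhibition: signal is fraction of cell area covered by stained E-selectin grains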;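 on nuclei count: 100% = median nuclei count of all wells on the same plate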); settings: HUVEC TNFalpha-induced E-selectin immunofluorescence imaging, at 2 µM; inhibition: stronger effect = higher value; nuclei count: measured here: cell number, toxicity
# [3] = Primary imaging screen for DUSP6 inhibitors that restore phospho-Erk in transfected HeLa cells, chemical complementation (AID 609;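 active means compounds giving at least 50% inhibition in the cell-based MKP-3 phosphatase rescue imaging test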;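 on inhibition: phospho-Erk level distribution per well compared with pooled transfected vehicle control wells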); settings: HeLa MKP-3 transfected, phospho-Erk imaging KS statistic, at 10 µM, cells stimulated with TPA for 15 min
# [4] = molecular target: Dual specificity protein phosphatase 6 (Homo sapiens) (UniProt Q16828); assay: as above; settings: HeLa MKP-3 transfected, phospho-Erk imaging KS statistic; at 10 µM; stronger effect = higher value; cells stimulated with TPA for 15 min
# Sequence of Dual specificity protein phosphatase 6 (Homo sapiens) (Q16828 whole entry, looked up): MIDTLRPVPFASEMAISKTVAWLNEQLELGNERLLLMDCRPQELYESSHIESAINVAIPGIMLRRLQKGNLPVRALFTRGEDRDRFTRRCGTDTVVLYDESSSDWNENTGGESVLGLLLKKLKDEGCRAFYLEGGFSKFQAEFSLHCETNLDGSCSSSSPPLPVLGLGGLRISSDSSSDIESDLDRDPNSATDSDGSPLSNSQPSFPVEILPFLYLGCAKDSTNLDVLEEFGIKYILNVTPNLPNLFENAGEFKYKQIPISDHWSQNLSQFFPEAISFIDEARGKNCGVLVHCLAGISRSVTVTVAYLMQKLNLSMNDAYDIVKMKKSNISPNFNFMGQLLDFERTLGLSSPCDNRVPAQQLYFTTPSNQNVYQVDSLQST
# [5] = molecular target: Voltage-gated potassium channel subunit beta-2 (Rattus norvegicus) (UniProt P62483); assay: inhibitors of rat Kvbeta2 reductase activity – biochemical, NADPH fluorescence, primary screen (AID 622;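 active means fluorescence slope higher than the sample average by over 3 SD, cut at about -0.22 in these data, passing the limit was not always enough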;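 further: slope of raw intensity against log time taken from 70 to 1610 s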); settings: recombinant KvBeta, 4-cyanobenzaldehyde reduction, at 10 µM, stronger effect = higher value
# Sequence of Voltage-gated potassium channel subunit beta-2 (Rattus norvegicus) (P62483 whole entry, looked up): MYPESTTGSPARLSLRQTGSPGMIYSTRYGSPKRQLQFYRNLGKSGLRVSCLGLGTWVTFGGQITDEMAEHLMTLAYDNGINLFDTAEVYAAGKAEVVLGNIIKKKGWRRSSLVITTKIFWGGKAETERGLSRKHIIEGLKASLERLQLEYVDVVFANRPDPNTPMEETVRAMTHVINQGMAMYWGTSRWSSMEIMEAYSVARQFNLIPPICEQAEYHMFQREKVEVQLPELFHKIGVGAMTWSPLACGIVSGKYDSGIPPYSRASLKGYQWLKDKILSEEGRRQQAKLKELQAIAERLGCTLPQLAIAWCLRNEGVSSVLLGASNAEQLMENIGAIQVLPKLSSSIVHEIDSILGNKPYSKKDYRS
# [6] = molecular target: Voltage-gated potassium channel subunit beta-2 (Rattus norvegicus) (UniProt P62483); assay: enhancers of rat Kvbeta2 NADPH turnover – biochemical, NADPH fluorescence, primary screen (AID 623;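 active means NADPH fluorescence slope more negative than the mean of all samples by about 3 SD, 99.7% confidence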;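 further: fluorescence intensity change per second fitted from 20 to 320 s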); settings: Recombinant KvBeta, NADPH fluorescence decrease slope, 10 min; at 10 µM; stronger effect = lower value
# [7] = molecular target: Muscarinic acetylcholine receptor M4 (Homo sapiens) (UniProt P08173); assay: M4-linked GIRK flux change, two-sided – cell-based, HEK293 M4/GIRK, thallium flux, BTC-AM, M4 allosteric agonist project, primary screen (AID 625;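 active means fluorescence slope after compound addition differing from the mean of all tested samples at 99.7% confidence, mostly higher but some lower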;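 further: thallium influx through GIRK channels coupled to M4 in HEK293 cells with BTC-AM dye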); settings: at 10 µM, actives lie on both sides
# Sequence of Muscarinic acetylcholine receptor M4 (Homo sapiens) (P08173 whole entry, looked up): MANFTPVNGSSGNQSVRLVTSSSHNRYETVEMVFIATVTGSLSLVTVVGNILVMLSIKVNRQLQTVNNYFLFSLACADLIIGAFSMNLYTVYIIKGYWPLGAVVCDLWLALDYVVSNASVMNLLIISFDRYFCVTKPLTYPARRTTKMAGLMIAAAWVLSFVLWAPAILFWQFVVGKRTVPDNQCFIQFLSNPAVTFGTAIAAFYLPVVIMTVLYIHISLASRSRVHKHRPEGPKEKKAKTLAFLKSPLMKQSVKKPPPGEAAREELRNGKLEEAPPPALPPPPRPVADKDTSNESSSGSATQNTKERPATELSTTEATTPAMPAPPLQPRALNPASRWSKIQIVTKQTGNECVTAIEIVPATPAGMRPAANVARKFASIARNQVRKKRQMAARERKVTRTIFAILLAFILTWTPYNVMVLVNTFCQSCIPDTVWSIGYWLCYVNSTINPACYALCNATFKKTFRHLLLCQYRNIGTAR
# [8] = inhibitors of larval lipid processing in zebrafish, primary screen, whole organism, PED6 fluorescence, gall bladder and intestine (AID 686); settings: Zebrafish larvae PED6 lipid processing, fluorescence scoring; screened at 20 µM (by protocol);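 further: larvae 5 to 7 days old with five fish per well; signal comes from phospholipase A2 cleavage of quenched PED6 carried via bile; overnight exposure to compound and PED6 before scoring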
# [9] = loss of swimming-algae plug formation – whole organism, Chlamydomonas reinhardtii, WT vs cilia-less mutant, absorbance, 96-well, primary screen (AID 463189;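 active means inhibition at or above 50% relative to wild type and mutant plate controls; inactive means inhibition below 50%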;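 further: 0% = wild type cc124 cells in DMSO and 100% = ciliumless bld1 mutant cells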); settings: Chlamydomonas reinhardtii gravitaxis, OD600 absorbance, 2 days; at 10 µM; stronger effect = higher value
# [10] = measured here: cell density z-score
# [11] = measured here: nuclear c-Myc green intensity z-score
# [12] = measured here: nuclear pErk red intensity z-score, stronger effect = higher value
SMILES,cell count [1],inhibition [1],inhibition [2],nuclei count [2] [%],"z-score [3, 10]","z-score [3, 11]","z-score [3, 12]",inhibition [4],fluorescence slope [5],NADPH fluorescence slope [6],fluorescence slope [7],outcome [8],inhibition [9]
COc1ccccc1NC(=O)c1c(C)cc(=O)oc1C,601,-14.3% (inactive),35.3% (inactive),145,-0.227,-0.0987,-0.0601,-4.59% (inactive),-0.409 (inactive),-3e-05 (inactive),0.00639 (inactive),inactive,17.9% (inactive)
Cn1c(=O)c2c(nc(NCc3ccc4c(c3)OCO4)n2Cc2ccccc2)n(C)c1=O,656,-20.1% (inactive),-108% (inactive),96.2,-0.797,-1.34,-1.17,-7.93% (inactive),-0.5 (inactive),-0.000109 (inactive),0.00776 (inactive),inactive,-2.21% (inactive)
COc1ccc(C(O)C(CN2CCOCC2)c2ccccc2)cc1 (centres undefined),393,-2.8% (inactive),-22.6% (inactive),144,-0.497,-1.2,2.05,-2.59% (inactive),-0.44 (inactive),-0.00013 (inactive),0.00559 (inactive),inactive,-3.86% (inactive)
CC(C)c1ccc(O)c(N)c1,660,-20.9% (inactive),-16.4% (inactive),180,1.39,-1.5,0.0534,22.1% (inactive),-0.527 (inactive),-1.2e-05 (inactive),0.00607 (inactive),inactive,11.1% (inactive)
COc1cc(C2C(C(=O)c3sc(C)nc3C)=C(O)C(=O)N2CCN(C)C)cc(OC)c1OC (centres undefined),398,3.6% (inactive),-36.2% (inactive),155,0.333,0.0451,0.204,3.56% (inactive),-0.446 (inactive),-0.000115 (inactive),0.00444 (inactive),inactive,-3.66% (inactive)
CCC1CC2(C)NC(=O)c3c(sc4c3CC(C)(C)OC4)N2C1=O (centres undefined),497,-0.8% (inactive),-48.8% (inactive),175,0.444,0.00352,-0.401,1.98% (inactive),-0.397 (inactive),3.9e-06 (inactive),0.00496 (inactive),inactive,31.2% (inactive)
C=CCN=C(NC#N)SCCc1ccccc1,587,-16.1% (inactive),49.5% (inactive),161,-0.943,1.91,-0.167,-5.62% (inactive),-0.498 (inactive),-6.6e-05 (inactive),0.00676 (inactive),inactive,-0.302% (inactive)
CCCCc1cc(=O)oc2c(CN3CCCC3)c(O)ccc12,600,-1.9% (inactive),32.2% (inactive),151,0.99,-0.992,-0.105,4.37% (inactive),-0.0163 (inactive),5.9e-06 (inactive),0.00474 (inactive),inactive,-2.81% (inactive)
CCOC(=O)c1c2c(c(=S)n(-c3ccccc3)c1N)CCC2,569,-8.6% (inactive),-65.1% (inactive),135,-0.086,1.03,-0.638,-3.95% (inactive),-0.463 (inactive),-9.5e-05 (inactive),0.00449 (inactive),inactive,9.7% (inactive)
COC(=O)CC1=C(C(=O)OC)C(c2cccc(OCC(N)=O)c2)C(C#N)=C(N)O1 (centres undefined),723,-1% (inactive),-67.7% (inactive),186,-1.4,0.109,1.84,27.5% (inactive),-0.432 (inactive),-7e-05 (inactive),0.00612 (inactive),inactive,12% (inactive)
Nc1nnnn1/N=C/c1cccs1,656,-4.7% (inactive),-50.1% (inactive),124,-0.3,-1.24,-0.836,-8.95% (inactive),-0.483 (inactive),-6.6e-05 (inactive),0.00656 (inactive),inactive,17.8% (inactive)
COc1ccc(C2C(C(C)=O)=C(O)C(=O)N2c2nccs2)cc1OC (centres undefined),651,-8.9% (inactive),-2.2% (inactive),87.4,-0.646,-0.662,-0.478,-7.67% (inactive),-0.5 (inactive),-0.000231 (inactive),0.00821 (inactive),inactive,-3.88% (inactive)
Clc1ccccc1CN(Cc1ccccc1)c1ncnc2nc[nH]c12,523,7.2% (inactive),5.3% (inactive),93,-3.05,1.38,0.29,1.63% (inactive),-0.481 (inactive),-4.9e-05 (inactive),0.00447 (inactive),inactive,38.7% (inactive)
